# Measured values published in PubChem BioAssay (NCATS).
# Results filed as inconclusive are left out. Entries that show only a call come without a potency. The source made the active and inactive calls. Unless noted, calls come from the whole dose curve; as a rule, active = well fitted curve in the direction sought with a large enough effect; inconclusive = small, poorly fitted or top-dose-only effect, or another doubt; inactive = no such curve, though single readings can be large; an effect the other way counts as inactive or inconclusive.
# Columns and labels:
# [1] = qHTS Assay for Identification of Small Molecule Agonists for Hypoxia Response Element Signaling Pathway (AID 914; active = well fitted activation curve with a large enough effect in the signal ratio, with a control signal flat, not every such curve was filed as active; the % refers to the signal ratio); details: ME-180 (cervical carcinoma) HRE-bla reporter, beta-lactamase ratio, CoCl2, 17 h; activation: stronger effect = higher value
# Method in brief: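 Compounds in a titration series were added to ME-180 reporter cells alongside an EC50 level of CoCl2. After 17 hours, beta-lactamase activity was read as the 460nm/530nm emission ratio of CCF4, giving AC50 values.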
# [2] = target: Peroxisome proliferator-activated receptor gamma (Homo sapiens) (UniProt P37231); experiment: qHTS assay for small molecule agonists of peroxisome proliferator-activated receptor gamma signaling (AID 588536; active = well fitted curve in the direction sought with a large enough effect in the signal ratio, with a control signal flat, not every such curve was filed as active; the % refers to the signal ratio)
# Method in brief: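 GeneBLAzer PPAR-gamma-UAS-bla HEK293 cells in 1% charcoal/dextran-treated FBS medium were treated 16 h at 37 C with compounds. Beta-lactamase activity was read by CCF4 ratio (460/530 nm). Response was normalized to 2 uM rosiglitazone (100%) and DMSO, then Hill-fitted for EC50 and efficacy.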
# [3] = qHTS assay to identify small molecules that stimulate interleukin-8 (IL-8) secretion (AID 651758; active = well fitted activation curve with a large enough effect in the signal ratio; the % refers to the signal ratio)
# Method in brief: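 THP-1, 2000 cells/well; cpd 16 h, 37 C; add cryptate + XL665 anti-IL-8 Abs; RT 1-3 h; TR-FRET read.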
# [4] = qHTS assay for small molecule antagonists of peroxisome proliferator-activated receptor delta signaling (AID 588535); details: HEK293T PPARd-UAS-bla, beta-lactamase FRET ratio, 18 h; 460 nm channel;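 note: cells co-treated with a PPAR-delta agonist as stimulator during compound exposure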
# Method in brief: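 GeneBLAzer PPAR-delta-UAS-bla HEK293T cells in medium with 2% charcoal/dextran FBS were preincubated 5 hrs at 37 C, then given compounds, incubated 18 hrs at 37 C, and read by CCF4 beta-lactamase fluorescence; IC50 from Hill fits.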
# [5] = target: Cytochrome P450 2D6 (Homo sapiens) (UniProt P10635); experiment: qHTS Assay for Inhibitors and Substrates of Cytochrome P450 2D6 (AID 891); note: nearly all actives have a fitted effect of over 60% in size; note: potency is the fitted concentration of half-maximal effect
# Method in brief: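 Human CYP2D6 (5 nM) with 30 uM Luciferin-ME EGE (at Km) in 100 mM KPO4, compound preincubated 10 min, then NADPH regeneration system for 60 min at room temperature. Luciferin read by luminescence; normalized to 1.43 uM quinidine.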
# [6] = target: Cytochrome P450 2C19 (Homo sapiens) (UniProt P33261); experiment: qHTS Assay for Inhibitors and Substrates of Cytochrome P450 2C19 (AID 899); note: nearly all actives have a fitted effect of over 60% in size
# Method in brief: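 NADPH-dependent conversion of Luciferin-H EGE (10uM, at KM) by 5nM enzyme in 50mM KPO4, 60 min at 37C following 10 min compound preincubation. Stopped with luciferin detection buffer; luminescence read after 20 min.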
# [7] = target: Ubiquitin carboxyl-terminal hydrolase 1 (Homo sapiens) (UniProt O94782); experiment: Inhibitors of USP1/UAF1: Pilot qHTS (AID 504865);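 note: rhodamine fluorescence freed from ubiquitin-rhodamine substrate followed over time; top concentration of the series differs between compounds; nearly all actives have a fitted effect of over 35% in size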
# Method in brief: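 1nM USP1/UAF1 + cpd, 15 min RT; start w/ Ub-Rho 150nM final; kinetic FL 480/540 nm, 6 reads q60 s. Buffer 50mM HEPES pH 7.8, 0.5mM EDTA, 1mM TCEP, 0.01% Tween-20, 0.1 mg/ml BSA.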
# [8] = target: Guanine nucleotide-binding protein G(i) subunit alpha-1 (Homo sapiens) (UniProt P63096); experiment: qHTS Assay for Inhibitors of RGS12 GoLoco Motif Activity (Green Fluorophore) (AID 879); note: potency is the fitted concentration of half-maximal effect
# Method in brief: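 Fluorescence polarization assay: 50 nM Gαi1 with 10 nM FITC-labeled RGS12 GoLoco peptide in 10 mM Tris pH 7.5, 150 mM NaCl, 0.1 mM GDP, 0.05% NP40, 10 min at room temperature with compound.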
# [9] = target: Cytochrome P450 3A4 (Homo sapiens) (UniProt P08684); experiment: qHTS Assay for Activators of Cytochrome P450 3A4 (AID 885); note: nearly all actives have a fitted effect of over 65% in size
# Method in brief: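 Human CYP3A4 (20 nM) with Luciferin-PPXE at 25 uM (its KM) in 200 mM KPO4; 10 min compound preincubation, then NADPH regeneration and 60 min reaction at RT. Luciferin read by luminescence; normalized to 57 uM ketoconazole full inhibition.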
# [10] = target: Muscarinic acetylcholine receptor M1 (Rattus norvegicus) (UniProt P08482); experiment: qHTS Assay for Antagonists of Acetylcholine Muscarinic M1 Receptor: Kinetic Measurement of Intracellular Calcium Response (AID 943);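 note: Fluo-4 calcium signal as peak divided by basal fluorescence over 4 min; nearly all actives have a fitted effect of over 75% in size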
# Method in brief: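 Intracellular calcium flux, recorded with Fluo-4 in a kinetic plate reader, served as signal; the response to carbachol at EC80 (100 nM final) was taken as maximal over minimal fluorescence after a 10 min compound pre-incubation in rat M1-CHO cells.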
# [11] = target: Pyruvate kinase PKM (Homo sapiens) (UniProt P14618); experiment: qHTS Assay for Activators of Human Muscle Pyruvate Kinase (AID 954; active = well fitted curve in the direction sought with a large enough effect, not every such curve was filed as active)
# Method in brief: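 Purified human PKM2 (0.1 nM) with 0.5 mM PEP (Km) and 0.1 mM ADP in 50 mM imidazole pH 7.2, KCl, MgCl2, 1 h at room temperature; ATP formed read by coupled luciferase luminescence. Normalized to no-enzyme/110 uM thiadiazolimine inhibition; 0.3 nM enzyme column for activation.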
# [12] = target: Alpha-galactosidase A (Homo sapiens) (UniProt P06280); experiment: Counterscreen for Glucocerebrosidase Inhibitors: qHTS Assay for Human alpha-Galactosidase at pH 4.5 (AID 992)
# Method in brief: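 Human enzyme (2 nM) with 80 uM 4-methylumbelliferyl alpha-D-galactopyranoside in 50 mM citric acid, 0.005% Tween-20, pH 4.5, 20 min at room temperature. Compounds 0.7 nM–77 uM; fluorescence Ex 365/Em 440 after pH 10 stop; AC50 from Hill fits.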
# [13] = target: alpha-glucosidase (Oryza sativa, rice) (UniProt Q653V4); experiment: Counterscreen for Glucocerebrosidase Inhibitors: qHTS Assay for Rice alpha-Glucosidase at pH 5.0 (AID 997)
# Method in brief: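 Rice alpha-glucosidase (4 nM final) with 400 uM 4-methylumbelliferyl-alpha-D-glucopyranoside in citrate buffer pH 5.0, 20 min at room temperature, stopped at pH 10; fluorescence 365/440 nm, compounds 0.7 nM–77 uM, AC50 from Hill fits.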
# [14] = target: Tyrosyl-DNA phosphodiesterase 1 (Homo sapiens) (UniProt Q9NUW8); experiment: Confirmation Assay for Inhibitors of Tyrosyl-DNA Phosphodiesterase (TDP1) (AID 489007); details: recombinant human TDP1 enzymatic activity, dose-response; note: potency is the fitted concentration of half-maximal effect; nearly all actives have a fitted effect of over 40% in size
# Method in brief: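 Confirmation of primary-screen follow-ups in a qHTS format. Substrate cleavage by Tdp1 (1 nM) of a 3'-phosphotyrosine-FITC, 5'-biotin oligo (15 nM) was monitored as decreased AlphaScreen signal after a 5 min room-temperature reaction.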
# [15] = S16 Schwann cell PMP22 intronic element firefly luciferase assay (AID 624032); note: nearly all actives have a fitted effect of over 30% in size
# Method in brief: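 Rat S16 Schwann cells stably carrying a PMP22 intronic element-driven Fluc reporter were seeded overnight, then exposed to compounds for 24 h at 37 °C. Luminescence was normalized to PTC124 (positive control) and DMSO (0% activity).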
# [16] = target: ATP-dependent 6-phosphofructokinase (Trypanosoma brucei brucei) (UniProt O15648); experiment: qHTS Assay to Find Inhibitors of T. brucei phosphofructokinase: hit validation (AID 492961);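 note: luminescence reports ADP formed as PFK phosphorylates fructose-6-phosphate with ATP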
# Method in brief: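 Percent activity derived from corrected luminescence, normalized between 0x and 1x enzyme controls, then fitted to concentration-response curves. Conditions: 1.25 nM PFK, 0.1 mM ATP, 0.5 mM F6P, 45 min RT.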
# [17] = qHTS profiling for inhibitors of Plasmodium falciparum proliferation (AID 504749); note: nearly all actives have a fitted effect of over 60% in size; details: P. falciparum in erythrocytes, SYBR Green DNA, 72 h, at 28.7 µM (top of the series)
# Method in brief: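 P. falciparum-infected erythrocytes (0.3% parasitemia, 2.5% hematocrit final) were exposed to compounds for 72 h at 37 C in 5% CO2, then lysed with SYBR Green buffer overnight at room temperature; parasite DNA fluorescence was normalized to artemisinin and DMSO controls.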
# Sequence of Cytochrome P450 2D6 (Homo sapiens) (P10635 whole entry, looked up): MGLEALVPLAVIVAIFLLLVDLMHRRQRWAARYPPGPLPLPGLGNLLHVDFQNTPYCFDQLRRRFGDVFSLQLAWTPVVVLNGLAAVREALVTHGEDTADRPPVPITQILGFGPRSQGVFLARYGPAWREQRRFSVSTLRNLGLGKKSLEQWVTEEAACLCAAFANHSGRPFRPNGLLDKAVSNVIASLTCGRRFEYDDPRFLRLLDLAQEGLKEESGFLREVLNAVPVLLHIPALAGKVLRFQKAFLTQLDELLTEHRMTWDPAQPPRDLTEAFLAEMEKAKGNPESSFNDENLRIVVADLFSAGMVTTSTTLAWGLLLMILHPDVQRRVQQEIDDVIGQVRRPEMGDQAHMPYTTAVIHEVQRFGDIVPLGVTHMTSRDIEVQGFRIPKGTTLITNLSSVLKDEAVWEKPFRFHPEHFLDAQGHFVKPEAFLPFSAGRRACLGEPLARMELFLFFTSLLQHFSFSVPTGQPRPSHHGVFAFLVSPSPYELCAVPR
# Sequence of Cytochrome P450 2C19 (Homo sapiens) (P33261 whole entry, looked up): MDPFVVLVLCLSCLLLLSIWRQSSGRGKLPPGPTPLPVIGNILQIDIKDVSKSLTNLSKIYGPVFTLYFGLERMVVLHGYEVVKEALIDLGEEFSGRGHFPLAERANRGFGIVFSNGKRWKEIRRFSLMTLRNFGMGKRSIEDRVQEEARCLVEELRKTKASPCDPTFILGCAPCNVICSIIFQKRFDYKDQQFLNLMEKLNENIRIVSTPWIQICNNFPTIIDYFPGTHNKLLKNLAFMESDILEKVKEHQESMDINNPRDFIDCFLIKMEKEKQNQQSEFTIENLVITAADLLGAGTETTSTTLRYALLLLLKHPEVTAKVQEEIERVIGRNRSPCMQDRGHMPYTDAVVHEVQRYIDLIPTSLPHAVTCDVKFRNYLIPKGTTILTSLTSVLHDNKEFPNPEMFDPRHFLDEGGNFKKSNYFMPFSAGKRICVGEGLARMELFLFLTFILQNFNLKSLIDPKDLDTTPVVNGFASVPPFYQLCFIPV
# Sequence of ATP-dependent 6-phosphofructokinase (Trypanosoma brucei brucei) (O15648 whole entry, looked up): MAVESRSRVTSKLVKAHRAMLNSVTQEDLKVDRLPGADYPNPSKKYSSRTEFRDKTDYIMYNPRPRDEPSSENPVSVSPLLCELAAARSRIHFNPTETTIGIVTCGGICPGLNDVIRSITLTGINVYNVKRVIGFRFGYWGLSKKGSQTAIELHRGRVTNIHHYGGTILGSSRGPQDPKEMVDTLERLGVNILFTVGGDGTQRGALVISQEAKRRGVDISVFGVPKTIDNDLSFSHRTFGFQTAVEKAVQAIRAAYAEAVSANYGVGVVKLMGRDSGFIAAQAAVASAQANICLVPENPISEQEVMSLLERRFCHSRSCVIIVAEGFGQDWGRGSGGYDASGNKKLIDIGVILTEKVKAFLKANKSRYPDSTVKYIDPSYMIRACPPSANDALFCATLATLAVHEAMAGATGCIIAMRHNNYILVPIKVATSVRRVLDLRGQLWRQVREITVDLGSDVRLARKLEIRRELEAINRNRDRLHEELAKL
# Sequence of Ubiquitin carboxyl-terminal hydrolase 1 (Homo sapiens) (O94782 whole entry, looked up): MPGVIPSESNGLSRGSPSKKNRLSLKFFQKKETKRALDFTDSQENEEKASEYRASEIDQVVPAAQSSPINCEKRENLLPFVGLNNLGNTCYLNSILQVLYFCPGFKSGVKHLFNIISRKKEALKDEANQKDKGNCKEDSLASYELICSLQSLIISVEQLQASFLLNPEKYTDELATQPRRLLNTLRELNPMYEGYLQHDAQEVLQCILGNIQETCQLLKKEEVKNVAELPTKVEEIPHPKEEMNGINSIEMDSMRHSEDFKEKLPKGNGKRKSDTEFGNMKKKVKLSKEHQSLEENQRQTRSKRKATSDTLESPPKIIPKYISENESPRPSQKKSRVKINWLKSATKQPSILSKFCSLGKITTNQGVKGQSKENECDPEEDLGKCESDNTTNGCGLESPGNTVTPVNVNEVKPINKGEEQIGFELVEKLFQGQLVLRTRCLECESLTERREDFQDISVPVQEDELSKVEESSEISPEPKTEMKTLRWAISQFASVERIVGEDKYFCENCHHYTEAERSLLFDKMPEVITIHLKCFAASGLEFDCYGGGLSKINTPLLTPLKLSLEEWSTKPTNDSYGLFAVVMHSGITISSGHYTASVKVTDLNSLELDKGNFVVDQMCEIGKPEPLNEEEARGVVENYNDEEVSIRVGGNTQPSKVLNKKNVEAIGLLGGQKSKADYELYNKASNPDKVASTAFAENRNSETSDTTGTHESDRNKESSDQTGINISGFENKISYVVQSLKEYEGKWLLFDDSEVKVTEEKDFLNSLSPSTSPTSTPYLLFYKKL
# Sequence of Peroxisome proliferator-activated receptor gamma (Homo sapiens) (P37231 whole entry, looked up): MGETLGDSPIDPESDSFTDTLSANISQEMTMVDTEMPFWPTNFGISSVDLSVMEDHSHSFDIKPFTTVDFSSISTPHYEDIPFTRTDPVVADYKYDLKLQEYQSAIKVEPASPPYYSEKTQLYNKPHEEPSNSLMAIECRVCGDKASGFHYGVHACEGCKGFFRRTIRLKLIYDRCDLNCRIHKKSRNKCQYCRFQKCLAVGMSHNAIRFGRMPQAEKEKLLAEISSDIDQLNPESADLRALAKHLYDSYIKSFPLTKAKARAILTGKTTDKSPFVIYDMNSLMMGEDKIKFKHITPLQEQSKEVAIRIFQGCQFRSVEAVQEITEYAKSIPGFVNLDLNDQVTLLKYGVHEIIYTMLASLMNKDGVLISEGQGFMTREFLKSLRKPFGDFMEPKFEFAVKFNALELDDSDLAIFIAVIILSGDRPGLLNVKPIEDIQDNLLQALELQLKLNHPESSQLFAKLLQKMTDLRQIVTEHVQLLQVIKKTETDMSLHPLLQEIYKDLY
# Sequence of Tyrosyl-DNA phosphodiesterase 1 (Homo sapiens) (Q9NUW8 whole entry, looked up): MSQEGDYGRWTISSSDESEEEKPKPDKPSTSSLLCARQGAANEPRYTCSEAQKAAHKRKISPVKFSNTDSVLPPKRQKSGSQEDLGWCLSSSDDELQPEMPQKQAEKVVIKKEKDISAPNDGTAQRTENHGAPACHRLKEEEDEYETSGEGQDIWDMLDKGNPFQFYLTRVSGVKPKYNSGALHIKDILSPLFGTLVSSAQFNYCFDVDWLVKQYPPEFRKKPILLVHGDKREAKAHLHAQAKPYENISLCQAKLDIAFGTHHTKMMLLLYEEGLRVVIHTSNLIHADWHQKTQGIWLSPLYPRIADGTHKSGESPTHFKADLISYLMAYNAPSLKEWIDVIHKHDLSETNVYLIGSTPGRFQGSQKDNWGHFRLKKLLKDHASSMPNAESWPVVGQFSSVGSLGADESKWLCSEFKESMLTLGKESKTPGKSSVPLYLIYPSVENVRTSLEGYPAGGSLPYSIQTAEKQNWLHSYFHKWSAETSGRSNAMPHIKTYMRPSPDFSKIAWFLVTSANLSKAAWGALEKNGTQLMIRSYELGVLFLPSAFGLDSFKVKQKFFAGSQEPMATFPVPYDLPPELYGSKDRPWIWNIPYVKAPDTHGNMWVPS
# Sequence of Cytochrome P450 3A4 (Homo sapiens) (P08684 whole entry, looked up): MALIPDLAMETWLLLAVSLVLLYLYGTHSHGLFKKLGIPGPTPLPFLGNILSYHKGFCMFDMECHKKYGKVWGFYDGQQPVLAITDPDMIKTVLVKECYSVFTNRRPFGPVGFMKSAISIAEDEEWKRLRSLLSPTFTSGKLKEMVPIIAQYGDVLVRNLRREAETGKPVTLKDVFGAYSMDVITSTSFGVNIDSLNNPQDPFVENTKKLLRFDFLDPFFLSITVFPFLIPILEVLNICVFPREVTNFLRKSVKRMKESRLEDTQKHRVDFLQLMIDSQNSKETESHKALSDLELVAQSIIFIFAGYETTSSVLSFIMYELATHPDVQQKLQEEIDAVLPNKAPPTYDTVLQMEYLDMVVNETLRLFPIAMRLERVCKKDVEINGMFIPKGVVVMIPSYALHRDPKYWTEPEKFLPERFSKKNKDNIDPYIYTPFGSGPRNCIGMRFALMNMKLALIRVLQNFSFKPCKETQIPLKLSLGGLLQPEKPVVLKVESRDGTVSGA
# Sequence of Muscarinic acetylcholine receptor M1 (Rattus norvegicus) (P08482 whole entry, looked up): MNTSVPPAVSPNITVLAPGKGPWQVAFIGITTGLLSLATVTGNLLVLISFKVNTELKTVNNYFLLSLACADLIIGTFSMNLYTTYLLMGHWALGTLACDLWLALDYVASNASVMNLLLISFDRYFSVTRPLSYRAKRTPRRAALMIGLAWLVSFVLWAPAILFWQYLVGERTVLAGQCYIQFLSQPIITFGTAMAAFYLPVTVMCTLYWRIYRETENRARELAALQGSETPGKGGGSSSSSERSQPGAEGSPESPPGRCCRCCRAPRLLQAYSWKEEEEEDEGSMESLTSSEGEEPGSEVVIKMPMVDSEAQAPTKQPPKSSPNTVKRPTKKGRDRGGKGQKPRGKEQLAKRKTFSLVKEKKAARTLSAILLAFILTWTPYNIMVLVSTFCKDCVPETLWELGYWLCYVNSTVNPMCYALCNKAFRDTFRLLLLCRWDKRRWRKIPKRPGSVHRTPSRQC
# Sequence of Alpha-galactosidase A (Homo sapiens) (P06280 whole entry, looked up): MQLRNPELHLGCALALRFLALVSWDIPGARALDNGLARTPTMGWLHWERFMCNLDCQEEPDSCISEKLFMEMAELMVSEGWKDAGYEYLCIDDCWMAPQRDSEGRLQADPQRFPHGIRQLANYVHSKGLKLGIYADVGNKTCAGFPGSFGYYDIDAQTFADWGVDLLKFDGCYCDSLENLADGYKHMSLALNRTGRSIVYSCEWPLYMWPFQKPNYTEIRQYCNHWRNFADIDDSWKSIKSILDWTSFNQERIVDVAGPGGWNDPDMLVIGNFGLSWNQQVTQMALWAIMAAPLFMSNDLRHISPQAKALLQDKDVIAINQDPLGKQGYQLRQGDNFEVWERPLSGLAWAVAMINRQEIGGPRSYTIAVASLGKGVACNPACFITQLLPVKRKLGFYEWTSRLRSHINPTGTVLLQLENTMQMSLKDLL
compound,measurement,setting,value
OC(Cc1ccccc1)(c1ccccc1)C1CN2CCC1CC2 (centres undefined),activation,[1],10.8% (inactive)
OC(c1ccc(Cl)cc1)(c1ccc(Cl)cc1)C(Cl)(Cl)Cl,Potency,[2],inactive
same,Potency,[3],inactive
C#CCO,max response,[4],29.5%
same,Potency,[2],inactive
OC[C@H]1CCCN2CCCC[C@@H]12,Potency,[5],inactive
same,Potency,[6],inactive
CC1=CC(=O)C2=C(C)C[C@H](O)[C@@H]3[C@@H](OC(=O)[C@H]3C)[C@H]12,Potency,[5],inactive
same,Potency,[6],inactive
COc1cc2c(cc1O)CCN[C@H]2C,Potency,[6],inactive
COc1cc2c(cc1OC)-c1c(OC)c(OC)c(CO)c3c1[C@H](C2)N(C)CC3,Potency,[5],inactive
same,Potency,[6],inactive
Oc1cc2c(cc1O)[C@H]1c3ccccc3CN[C@H]1CC2,Potency,[7],inactive
COc1cc2c(cc1OC)-c1c(O)c(OC)cc3c1[C@@H](C2)N(C)CC3,Potency,[5],15.8 µM (active)
C[C@@]12CCC[C@](C)(C(=O)O)[C@@H]1CCc1ccc(O)cc12,Potency,[5],inactive
same,Potency,[6],inactive
COC1=C[C@H]2[C@@H]3Cc4ccc(OC)c(O)c4[C@@]2(CCN3C)CC1=O,Potency,[6],inactive
COC[C@H]1OC(=O)c2coc3c2[C@@]1(C)C1=C(C3=O)[C@H]2CCC(=O)[C@@]2(C)C[C@H]1OC(C)=O,Potency,[8],25.1 µM (active)
same,Potency,[9],inactive
same,Potency,[10],inactive
same,outcome,[11],inactive
same,outcome,[12],inactive
same,outcome,[13],inactive
same,Potency,[7],inactive
CC(=O)Nc1ccc(N=Cc2c(O)n(Cc3ccco3)c(=O)[nH]c2=O)cc1,Potency,[14],22.4 µM (active)
C[C@H](CCC(=O)O)[C@H]1CC[C@@H]2[C@H]3CC[C@H]4C[C@H](O)CC[C@]4(C)[C@@H]3CC[C@@]21C,Potency,[14],100 µM (active)
O=c1[nH]c(=O)n([C@H]2C[C@H](O)[C@@H](CO)O2)cc1/C=C/Br,Potency,[15],inactive
C[C@H](N)Cc1ccccc1,outcome,[16],inactive
same,Potency,[7],inactive
same,Potency,[15],inactive
same,"activity, negative = inhibition",[17]; parasite line A,-1.91% (inactive)
same,"activity, negative = inhibition",[17]; parasite line B,-0.429% (inactive)
CCNC(=O)[C@@H]1CCCN1C(=O)[C@H](CCCN=C(N)N)NC(=O)[C@H](CC(C)C)NC(=O)[C@@H](Cc1c[nH]c2ccccc12)NC(=O)[C@H](Cc1ccc(O)cc1)NC(=O)[C@H](CO)NC(=O)[C@H](Cc1c[nH]c2ccccc12)NC(=O)[C@H](Cc1cnc[nH]1)NC(=O)[C@@H]1CCC(=O)N1,outcome,[16],inactive
COc1ccc2c3c1O[C@H]1[C@@H](O)C=C[C@H]4C(C2)NCCC341 (some centres undefined),outcome,[16],inactive
same,Potency,[7],inactive
same,Potency,[15],inactive
same,"activity, negative = inhibition",[17]; parasite line A,7.6% (inactive)
same,"activity, negative = inhibition",[17]; parasite line B,-2.8% (inactive)
CCC1NC(=O)C(NC(=O)c2ncccc2O)C(C)OC(=O)C(c2ccccc2)NC(=O)C2CC(=O)CCN2C(=O)C(Cc2ccccc2)N(C)C(=O)C2CCCN2C1=O (centres undefined),outcome,[16],inactive
